# Assay results: ChEMBL document CHEMBL3433997, “St. Jude Leishmania screening dataset” (2016)
# Target: Hexose transporter 1 (Plasmodium falciparum) (UniProt O97467)
# Experiment: ST_JUDE_LEISH: Cytotoxicity at 2uM final concentration against transgenic Leishmania Mexicana promastigotes LmPfHT that are glucose transport deficient and complemented with the Plasmodium falciparum hexose transporter. Activity is measured by DNA content using SYBR green in vitro
# Format: functional
row,SMILES,inhibition [%]
1,CCCC(CNCc1cccc(OC(F)(F)C(F)F)c1)CNc1cc(=O)c2ccccc2[nH]1 (stereo not given),-0.41
2,CCN(CC)c1ccccc1CNC(=O)c1cc(Cl)c(N)cc1OC,9.03
3,CCN(CC)S(=O)(=O)c1ccc(Cl)c(C(=O)Nc2ccc3nc(C)sc3c2)c1,-0.92
4,O=C(/C=C/c1ccc2ccccc2c1)NCC1(c2ccc(-c3ccccc3)cc2)CCOCC1,2.55
5,O=C(Nc1cccc(-c2cccc(-c3nc4ccccc4[nH]3)c2)c1)Nc1ccc(F)c(F)c1F,4.36
6,CCCCN1Cc2c(n(CC(=O)Nc3ccccc3)c3cc(-c4ccccc4)nn3c2=O)C1=O,1.92
7,Cc1cccc2nc(-c3ccc(-c4ccc(NC(=O)Nc5ccc(Cl)c(Cl)c5)cc4)s3)[nH]c12,1.27
8,COc1cccc(C(=O)C2CC2CN(C)CC(O)c2cc(C)c(OC)cc2C)c1 (stereo not given),-1.24
9,O=C(Nc1cccc(C(F)(F)F)c1)c1cccc(S(=O)(=O)NCC2CCCN(CC3CCCCC3)C2)c1 (stereo not given),0.12
10,Cn1cc(Br)c(-c2cccc(Nc3ccnc4cc(-c5nccs5)ccc34)c2)n1,2.34
11,CC1=C(C(=O)OCCOCc2ccccc2)C(c2ccccc2C(F)(F)F)C(C(=O)OCCOCc2ccccc2)=C(C)N1,-0.98
12,Cc1cc(OCCCN2CCCCC2C)ccc1NC(=O)COc1ccc(Cl)cc1C(=O)c1cc(Cl)cc(C#N)c1 (stereo not given),78.3
13,CC(C)(C)c1ccc(CNCCOc2ccc(Nc3nnc(-c4ccc(-c5ncc[nH]5)cc4)o3)c3ccccc23)cc1,2.75
14,C=CCn1c(Cc2ccccc2)nnc1Sc1ccc(C#N)c([N+](=O)[O-])c1,3.11
15,O=C(NC1CCN(Cc2ccccc2)CC1)c1cccc(-c2cc3cc(Cl)c(Cl)cc3[nH]2)c1,-1.61
16,CC(C)Cc1ccc(N2CCN(CCCCNC(=O)c3ccc(NC(=O)c4cc(C(F)(F)F)cc(C(F)(F)F)c4)cc3)CC2)cc1,1.08
17,CCC(C)(C)C1CCc2nc(N)nc(N)c2C1 (stereo not given),71.9
18,NC(=O)COc1c(C2CCN(CCN3CCC(CNC(=O)c4ccc(-c5ccc(C(F)(F)F)cc5)cc4)CC3)CC2)ccc2c1CCCC2,4.29
19,CC(C)c1ccc(C=CC(=O)N2CCC(CCN3CCC(c4c[nH]c5ccccc45)CC3)CC2)cc1,-1.09
20,N=C(N)NC(=O)Nc1ccc(Cl)c(Cl)c1,-2.48

row,SMILES,inhibition [%]
1,Cc1cccc2nc(-c3ccc(-c4cccc(CNCc5ccc(S(C)(=O)=O)cc5)c4)s3)[nH]c12,9.13
2,FC(F)(F)COc1ccc2ccccc2c1CCNCCCCNCCc1c(OCC(F)(F)F)ccc2ccccc12,103
3,CN(C)CCCN1CCN(C(=O)c2cc3cc(-c4ccccc4)ccc3n2S(=O)(=O)c2ccccc2)CC1,24.3
4,Cc1ccc(C(=O)Nc2ccc(Nc3ccnc4cc(-c5nccs5)ccc34)cc2O)cc1,3.22
5,COc1cc(OC)c2c(C)cc(NCCCN3CCOCC3)nc2c1,0.95
6,CN1CCN(Cc2cccc(-c3ccc4c(Nc5ccc(Oc6ccccc6)cc5)ccnc4c3)c2)CC1,17
7,CO/C(=C\C=C\c1cc2cc(Cl)c(Cl)cc2[nH]1)C(=O)NCCCN1CC(C)N(C)CC1C (stereo not given),5.89
8,O=C(Nc1ccncc1)c1cn(-c2ccccc2)nc1-c1cccs1,2.4
9,COCCNCc1ncsc1-c1ccc2c(Nc3ccc(Oc4ccccc4)cc3)ccnc2c1,1.15
10,O=C1NC(=O)C(c2ccc(Cl)cc2)=C1Nc1cccc(S(=O)(=O)C(F)(F)F)c1,0.65
11,COc1ccc(-c2nnc(Sc3ccc(C#N)c([N+](=O)[O-])c3)n2CCC(C)C)cc1,5.04
12,COc1ccc2[nH]c(C)cc(=NN=Cc3ccncc3)c2c1,-0.44
13,CN(C)Cc1cccc(-c2ccc(NC(=O)c3ccc4c(=O)n(CCN5CCCCC5)cnc4c3)cc2)c1,3.74
14,Fc1cccc(COc2ccc(Nc3ncnc4ccc(C#C[C@H]5CCCN5)cc34)cc2Cl)c1,1.5
15,CCCNc1nc(Nc2ccccc2C)nc2ccccc12,33.5
16,CCC(C)NCC(O)(c1ccc(Cl)cc1)c1ccc(Cl)cc1 (stereo not given),-0.32
17,CC(C)=C(C(=O)OCc1ccccc1)N1C(=O)[C@@H](NC(c2ccccc2)(c2ccccc2)c2ccccc2)[C@H]1[S+]([O-])CC(=O)OC(C)(C)C (stereo not given in full),-0.01
18,CC(=O)Nc1ccc(S(=O)(=O)N(Cc2cccc(Oc3ccccc3)c2)C2CCN(C/C=C(\C)CCC=C(C)C)CC2)cc1,0.21
19,COc1ccc(-c2ccc(NC(=O)c3ccc(Cl)cc3)cc2)cc1CN1CCNCC1,2.41
20,CCC[C@@H]([C@@H](CC1CCCCC1)C(=O)N[C@H](C(=O)Nc1nccc(N)n1)C(C)(C)C)N(O)C=O,4.83
